Assay results as given in PubChem BioAssay AID602233 (National Center for Advancing Translational Sciences (NCATS), 2012).
The campaign covered roughly 380,000 compounds. About 170 (0.045%) were called active. The sample holds actives, similar compounds and a random draw of the others, so the mix is not that of the screen. Calls follow the shape of the dose curve; as a rule, active = well fitted inhibition curve with a large enough effect; inconclusive = small, poorly fitted or top-dose-only effect; inactive = no such curve, though single readings can be large or run the other way.

What follows are compounds tested against Phosphoglycerate kinase, glycosomal (Trypanosoma brucei brucei) (UniProt P07378) (assay: qHTS Assay to Find Inhibitors of Phosphoglycerate Kinase). Conditions: PGK/GAPDH coupled, Kinase-Glo luminescence, 60 min; series mostly up to 57.5 µM.
Phosphoglycerate kinase, glycosomal (Trypanosoma brucei brucei), sequence (P07378 whole entry, looked up): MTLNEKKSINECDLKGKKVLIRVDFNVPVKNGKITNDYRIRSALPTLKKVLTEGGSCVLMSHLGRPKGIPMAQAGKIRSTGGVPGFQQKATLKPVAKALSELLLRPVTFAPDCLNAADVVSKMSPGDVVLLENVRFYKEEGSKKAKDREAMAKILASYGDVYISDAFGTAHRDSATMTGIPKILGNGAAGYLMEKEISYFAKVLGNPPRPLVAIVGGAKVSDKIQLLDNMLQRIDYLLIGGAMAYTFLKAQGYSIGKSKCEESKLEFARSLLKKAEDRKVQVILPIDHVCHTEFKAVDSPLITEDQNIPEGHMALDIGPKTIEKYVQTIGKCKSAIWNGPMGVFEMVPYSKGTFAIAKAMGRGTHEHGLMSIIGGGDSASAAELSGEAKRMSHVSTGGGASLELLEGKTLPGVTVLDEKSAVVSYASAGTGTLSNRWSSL
Procedure, shortened: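 Recombinant glycosomal PGK reaction used 1,3-bisphosphoglycerate generated in-well by GAPDH (100nM final) in 100mM TEA pH 7.6, 5mM MgCl2, 0.01% Tween-20. After 60 minutes at room temperature, ATP was read by Kinase-Glo Plus luminescence end-point.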
Also: nearly all actives have a fitted effect of over 60% in size.

Potency, inactive:
Cc1ccc(NC(=O)c2oc3ccc(S(=O)(=O)N4CCCCC4)cc3c2C)cc1Cl
CCCCOc1ccc(CNC(=O)c2ccc3c(c2)N(C)C(=O)C2CCCCN32)cc1 (stereo unspecified)
CCOc1ccc(NC(=O)Cn2cc(C(=O)c3ccc(C)cc3)c(=O)c3cc4c(cc32)OCCO4)cc1
Cc1ccc(Cn2c(=O)n(CCCC(=O)NCc3ccccc3Cl)c(=O)c3ccccc32)cc1
CCOC(=O)C1CCCN(CC(=O)Nc2cc(C)c3c(=O)oc4ccccc4c3n2)C1 (stereo unspecified)
Cc1ccc(-n2ncc3c(NCCCn4ccnc4)ncnc32)cc1Cl
O=C(Nc1ccc(C(=O)OCc2cc(=O)n3nc(C4CC4)sc3n2)cc1)c1ccc(F)cc1
COc1ccccc1-c1noc(CSc2nnc(-c3ccccc3)n2-c2ccc(C)c(C)c2)n1
COc1ccc(Cc2nc3ccc(C(=O)NCc4ccc(OC)cc4OC)cc3o2)cc1
Cc1ccccc1CSc1nc(-c2ccccc2)nc2c1Cc1c(CO)cnc(C)c1O2
Cc1ccc(O)c(NC(=O)CCS(=O)(=O)c2nc(-c3ccc4c(c3)OCO4)cc(C(F)(F)F)n2)c1
CC(=O)N1CCCc2cc(S(=O)(=O)N3CCC(C(=O)NCc4ccc(F)cc4)CC3)ccc21
CC(=O)c1ccc(NC(=O)c2nc(-c3ccc(C)cc3)n3c2CCCCC3)cc1
COc1cccc(C(=O)Nc2ccc(-c3cc(C(F)(F)F)nn3-c3ccccc3)cc2)c1
CCOc1ccc(CNC(=O)CCc2c(C)nn(-c3ccc(N4CCCCC4)nn3)c2C)cc1
COc1ccc(CNC(=O)COCc2cc(-c3cccs3)on2)cc1OC
O=C(NCc1ccc(Cl)cc1)c1ccc2c(c1)nnn2C1CCCC1
CCc1ccc(NC(=O)CN2CCSc3ccc(S(=O)(=O)N4CCCC4)cc32)cc1
COc1ccc2c(Sc3ccc(C)cc3)c(C(=O)NC(C)c3ccccc3)[nH]c2c1 (stereo unspecified)
O=C(CCn1c(=O)c2ccccc2n(Cc2ccc(Cl)cc2)c1=O)NCc1ccc2c(c1)OCO2
COc1ccc(Cn2c(=O)c3oc4ccccc4c3n(CC(=O)Nc3ccc(F)cc3F)c2=O)cc1
